Experimental data published in PubChem BioAssay AID2736 (Broad Institute, 2010).
This is one part of the list. The source made the active and inactive calls.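 Rule for the calls: active = every replicate shows more than 75% inhibition of signal versus neutral control wells; inconclusive = half to three quarters of replicates exceed 75% inhibition; inactive = fewer than half of replicates exceed 75% inhibition.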

Assay: Vibrio harveyi AI-2 signaling luminescence modulation – JMH597 strain, confirmation (AID 2736)
Settings: Vibrio harveyi JMH597 AI-2 quorum sensing luminescence, 9 h; at 7.5 µM; stronger effect = higher value; luxN and CqsS knockout, AI-2 only

Q: For `COc1cccc(NC(=O)NCc2ccc(F)cc2)c1`, which inhibition is on record?
A: 95.3% (active)

Q: With `N/C(=N\OC(=O)CCc1ccccc1)c1cccnc1` as the compound, how does the inhibition read?
A: 93.1% (active)

Q: Which inhibition does the source give for `O=C(/C=C/c1ccc2c(c1)OCCO2)c1ccc(O)cc1` here?
A: 95.7% (active)

Q: For `Cc1ccc(NS(=O)(=O)c2ccc3c(c2)NC(=O)CO3)cc1`, which inhibition is on record?
A: 95% (active)

Q: Which inhibition does the source give for `Cc1cccc(CSc2ccc(-c3cccs3)nn2)c1` here?
A: 96.9% (active)

Q: Which inhibition does the source give for `S=C(NCc1ccc(Cl)cc1)NC1CCCCC1` here?
A: 95.5% (active)

Q: For `Cc1ccc(Oc2cnn(-c3ccccc3)c(=O)c2Br)cc1`, which inhibition is on record?
A: 99.3% (active)

Q: Which inhibition does the source give for `O=C(CCC(=O)c1cccs1)Nc1nc2ccccc2s1` here?
A: 97.8% (active)

Q: For `O=C(Nc1ccc(F)c(Cl)c1)C1CCN(S(=O)(=O)c2cccnc2)CC1`, which inhibition is on record?
A: 98.4% (active)

Q: For `Cc1cc(CN(C)C(=O)c2cc(COc3ccc(C)c(C)c3)on2)n[nH]1`, which inhibition is on record?
A: 97.5% (active)

Q: Which inhibition does the source give for `Cc1cc(C(=O)OCC(=O)Nc2ccc(F)c(F)c2)c(C)o1` here?
A: 97.8% (active)

Q: Which inhibition does the source give for `CC(CNc1ccc([N+](=O)[O-])cc1)NC(=O)c1ccccc1Br` (stereo not given) here?
A: 8.81% (inactive)

Q: For `Cc1ccc(NC(=O)C2CC2c2ccccc2)cc1` (stereo not given), which inhibition is on record?
A: 94.7% (active)

Q: With `O=S(=O)(Nc1cccc(Oc2ccc(Cl)cc2)n1)c1ccc(F)cc1` as the compound, how does the inhibition read?
A: 99.7% (active)

Q: Which inhibition does the source give for `O=C(/C=C/c1ccc2c(c1)OCO2)NCc1ccc(F)cc1` here?
A: 94.2% (active)
